# Assay results from patent publication US20090232783, “Method for Regulating Production of Hemoglobin Beta Chains” (published 2009).
# Target: Nuclear ferritin-H (K562 nuclear extract, crude or heat/proteinase K enriched) (Homo sapiens, UniProt P02794 P02794:2-183)
# Test: competition; 20-fold greater competitor concentration than wt needed for 50% inhibition; 1000-fold vs 50-fold excess
# Settings: protein: extract; dsDNA, one strand shown
# Experimental: Gel mobility shift assays. Gel retardation assays (i.e., gel shifts) were used to determine DNA binding of the extract proteins to the Rsa I (95 bp) fragment and synthetic oligonucleotides (Berg et al., (1989) Nucleic Acids Res 17, 8833-52; Fried & Crothers (1981) Nucleic Acids Res 9, 6505-25). Each reaction contained 0.5-2 ng of DNA, 1.0-5.0 ug of extract protein, 1.0-5.0 ug of poly dI:poly dC, 100 mM KCl, and binding buffer (Berg et al., (1989) Nucleic Acids Res 17, 8833-52). Unlabeled competitor oligonucleotides ranged from 15- to 2000-fold molar excess and were included in the reaction mixture with the probe before adding protein. Gels used for retardation assays were 4%, 5%, or 6% acrylamide and the running buffer was low ionic strength TAE (Berg et al., (1989) Nucleic Acids Res 17, 8833-52).
# Definition of the binding site with competition gel shifts. To further localize the binding of ferritin, the 37 bp oligonucleotide was mutated in different places, replacing six nucleotides at a time with all A's, all C's, or all G's, with complementary nucleotide replacements in the opposing strand (FIG. 4A). A competition gel shift assay was done with the partially purified protein from heated K562 nuclear extract, in which each of the unlabeled mutant oligos as well as the native sequence was competed against the 32-P-labeled native sequence for binding.
row,Sequence,binding signal
1,AACTCCTAAGCAAAAAACAGAAGAGCCAAGGACAGGT,20 fold
